Source: PubChem BioAssay (NCATS)
Inconclusive results are not listed. Where a call stands in place of a potency, no number is given. Active and inactive are the calls of the source. Calls follow the shape of the dose curve; as a rule, active = well fitted curve in the direction sought with a large enough effect; inconclusive = small, poorly fitted or top-dose-only effect, or another doubt; inactive = no such curve, though single readings can be large; an effect the other way counts as inactive or inconclusive.

What was measured:
[1] = qHTS of pediatric cancer cell lines to identify multiple opportunities for drug repurposing: Primary screen for A673 cells (AID 1347092); also: nearly all actives have a fitted effect of over 45% in size; also: potency is read from the fitted curve at half-maximal effect
Outline: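 Cells are plated, rested 5 h, dosed by pintool, incubated 48 h, then lysed with CellTiter-Glo and read by luminescence. DMSO is the neutral control; bortezomib at 2.3 uM final is the positive control.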

[2] = qHTS of pediatric cancer cell lines to identify multiple opportunities for drug repurposing: Primary screen for SK-N-MC cells (AID 1347093); also: potency is read from the fitted curve at half-maximal effect
Outline: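 Metabolically active cells were quantified by ATP-dependent luminescence (CellTiter-Glo, 15 min at room temperature) following 48 h treatment. Cells had been plated at 500-1,000 per well and settled for 5 h beforehand.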

[3] = qHTS of pediatric cancer cell lines to identify multiple opportunities for drug repurposing: Primary screen for Saos-2 cells (AID 1347097); also: nearly all actives have a fitted effect of over 40% in size; also: potency is read from the fitted curve at half-maximal effect
Outline: (§1)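 Readout: CellTiter-Glo luminescence, 48 h treatment. Controls DMSO (neutral) and bortezomib 2.3 µM final (positive). Potency and efficacy taken from primary-screen concentration-response curves.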

[4] = qHTS of pediatric cancer cell lines to identify multiple opportunities for drug repurposing: Primary screen for RD cells (AID 1347104); also: nearly all actives have a fitted effect of over 55% in size; also: potency is read from the fitted curve at half-maximal effect
Outline: as §1

[5] = qHTS of pediatric cancer cell lines to identify multiple opportunities for drug repurposing: Primary screen for control Hh wild type fibroblast cells (AID 1347106);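 also: series mostly up to about 46 µM; a drop in luminescence marks cytotoxicity and a rise apparent proliferation; nearly all actives have a fitted effect of over 55% in size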
Outline: (§2)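 Viability after 48 h compound treatment at 37C, 500-1,000 cells/well, read as ATP luminescence with CellTiter-Glo. Primary screens used 11-point (MIPE, 0.78 nM-46 µM) or 8-point (NPC, 0.59 nM-46 µM) final concentrations; follow-up screens used 11-point dilutions.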

[6] = qHTS of pediatric cancer cell lines to identify multiple opportunities for drug repurposing: Primary screen for BT-37 cells (AID 1347094); also: potency is read from the fitted curve at half-maximal effect
Outline: as §1

[7] = qHTS of pediatric cancer cell lines to identify multiple opportunities for drug repurposing: Primary screen for NB-EBc1 cells (AID 1347095); also: potency is read from the fitted curve at half-maximal effect
Outline: as §1

[8] = qHTS of pediatric cancer cell lines to identify multiple opportunities for drug repurposing: Primary screen for U-2 OS cells (AID 1347096); also: nearly all actives have a fitted effect of over 50% in size; also: potency is read from the fitted curve at half-maximal effect
Outline: as §2

[9] = qHTS of pediatric cancer cell lines to identify multiple opportunities for drug repurposing: Primary screen for SK-N-SH cells (AID 1347098); also: nearly all actives have a fitted effect of over 65% in size; also: potency is read from the fitted curve at half-maximal effect
Outline: (§3)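 Cells (500-1,000/well) rested 5 h, then received compounds for 48 h; metabolically active cells were measured by CellTiter-Glo luminescence. Final concentrations spanned up to 46 µM (MIPE, 11-point) or 0.59 nM-46 µM (NPC, 8-point) in primary screens, 11-point in follow-ups.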

[10] = qHTS of pediatric cancer cell lines to identify multiple opportunities for drug repurposing: Primary screen for NB1643 cells (AID 1347099); also: nearly all actives have a fitted effect of over 50% in size; also: potency is read from the fitted curve at half-maximal effect
Outline: as §1

[11] = qHTS of pediatric cancer cell lines to identify multiple opportunities for drug repurposing: Primary screen for Rh18 cells (AID 1347102); also: nearly all actives have a fitted effect of over 65% in size; also: potency is read from the fitted curve at half-maximal effect
Outline: as §2

[12] = qHTS of pediatric cancer cell lines to identify multiple opportunities for drug repurposing: Primary screen for OHS-50 cells (AID 1347103); also: nearly all actives have a fitted effect of over 40% in size; also: potency is read from the fitted curve at half-maximal effect
Outline: as §3

[13] = qHTS of pediatric cancer cell lines to identify multiple opportunities for drug repurposing: Primary screen for MG 63 (6-TG R) cells (AID 1347105); also: nearly all actives have a fitted effect of over 50% in size; also: potency is read from the fitted curve at half-maximal effect
Outline: as §1

[14] = qHTS of pediatric cancer cell lines to identify multiple opportunities for drug repurposing: Primary screen for Rh30 cells (AID 1347107); also: series mostly up to about 46 µM; nearly all actives have a fitted effect of over 75% in size
Outline: as §2

[15] = qHTS of pediatric cancer cell lines to identify multiple opportunities for drug repurposing: Primary screen for Rh41 cells (AID 1347108); also: nearly all actives have a fitted effect of over 70% in size; also: potency is read from the fitted curve at half-maximal effect
Outline: as §1

[16] = qHTS of pediatric cancer cell lines to identify multiple opportunities for drug repurposing: Confirmatory screen for NB1643 cells (AID 1347109); also: nearly all actives have a fitted effect of over 45% in size; also: potency is read from the fitted curve at half-maximal effect
Outline: as §2

[17] = qHTS of pediatric cancer cell lines to identify multiple opportunities for drug repurposing: Confirmatory screen for SK-N-MC cells (AID 1347111);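 also: potency is read from the fitted curve at half-maximal effect; cells exposed to compound for 48 h before the readout; nearly all actives have a fitted effect of over 70% in size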
Outline: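 SK-N-MC cells at 500-1,000 cells/well in growth media were pre-incubated 5 h, then exposed to compounds at 11-point dilutions for 48 h at 37 degrees C, 5% CO2. Viability was read as CellTiter-Glo luminescence.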

[18] = qHTS of pediatric cancer cell lines to identify multiple opportunities for drug repurposing: Primary screen for LAN-5 cells (AID 1347100); also: potency is read from the fitted curve at half-maximal effect
Outline: as §2

[19] = qHTS of pediatric cancer cell lines to identify multiple opportunities for drug repurposing: Primary screen for BT-12 cells (AID 1347101); also: nearly all actives have a fitted effect of over 25% in size; also: potency is read from the fitted curve at half-maximal effect
Outline: as §3

[20] = qHTS of pediatric cancer cell lines to identify multiple opportunities for drug repurposing: Confirmatory screen for A673 cells (AID 1347110); also: nearly all actives have a fitted effect of over 65% in size; also: potency is read from the fitted curve at half-maximal effect
Outline: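 Cells plated at 500-1,000/well were treated five hours later with multi-point dilutions up to 46 µM final. After two days, CellTiter-Glo was added and luminescence read.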

Structure (SMILES)	Potency [1]	Potency [2]	Potency [3]	Potency [4]	Potency [5]	Potency [6]	Potency [7]	Potency [8]	Potency [9]	Potency [10]	Potency [11]	Potency [12]	Potency [13]	Potency [14]	Potency [15]	Potency [16]	Potency [17]	Potency [18]	Potency [19]	Potency [20]
CC1=C(C(=O)OC(C)C)C(c2cccc([N+](=O)[O-])c2)C(C(=O)OC2CN(C(c3ccccc3)c3ccccc3)C2)=C(N)N1 (stereo not drawn)	13.3 µM (active)	6.68 µM (active)	21.1 µM (active)	23.7 µM (active)	inactive	–	–	–	–	–	–	–	–	–	–	–	–	–	–	–
C=C1C[C@H]2[C@@H]3C=C(C)C4=CC(=O)CC[C@]4(C)[C@H]3CC[C@]2(C)[C@@]1(OC(C)=O)C(C)=O	inactive	–	inactive	inactive	–	inactive	inactive	inactive	inactive	inactive	inactive	30.9 µM (active)	inactive	inactive	inactive	inactive	2.61 µM (active)	–	–	–
CC1=C(C(=O)O)N2C(=O)[C@@H](NC(=O)[C@H](N)c3ccc(O)cc3)[C@H]2SC1	inactive	–	inactive	inactive	inactive	inactive	inactive	inactive	inactive	inactive	inactive	inactive	inactive	inactive	inactive	–	–	inactive	inactive	–
OC[C@H]1O[C@@H](n2cnc3c(=S)nc[nH]c32)[C@H](O)[C@@H]1O	0.266 µM (active)	18.8 µM (active)	15 µM (active)	inactive	inactive	0.389 µM (active)	1.33 µM (active)	–	–	0.75 µM (active)	inactive	0.55 µM (active)	inactive	–	–	–	–	2.11 µM (active)	9.78 µM (active)	2.08 µM (active)
Cc1cc(O)c(C(C)C)cc1Cl	inactive	inactive	–	inactive	inactive	inactive	inactive	inactive	inactive	inactive	inactive	–	inactive	inactive	inactive	–	–	inactive	–	–
C[C@]12CCC(=O)C=C1[C@@H]1C[C@@H]1[C@H]1[C@@H]3[C@@H]4C[C@@H]4[C@@]4(CCC(=O)O4)[C@@]3(C)CC[C@@H]12	inactive	–	inactive	inactive	inactive	inactive	inactive	inactive	inactive	inactive	inactive	24.6 µM (active)	inactive	inactive	inactive	–	–	inactive	–	–
CCCCCCCCCCCCCCCC[N+](C)(C)CC	1.06 µM (active)	2.66 µM (active)	13.3 µM (active)	13.3 µM (active)	–	13.8 µM (active)	–	–	12.2 µM (active)	–	0.473 µM (active)	–	26.6 µM (active)	–	13.3 µM (active)	–	–	–	2.76 µM (active)	–
O=C(OCCOCCO)c1ccccc1Nc1cccc(C(F)(F)F)c1	inactive	inactive	–	inactive	inactive	inactive	–	inactive	–	inactive	inactive	24.6 µM (active)	inactive	inactive	inactive	–	–	–	–	–
C#C[C@]1(O)CC[C@H]2[C@@H]3CCC4=CC(=O)CC[C@@H]4[C@H]3CC[C@@]21C	inactive	inactive	inactive	inactive	inactive	inactive	–	inactive	inactive	inactive	inactive	–	–	inactive	inactive	–	–	inactive	inactive	–
Nc1ccn([C@@H]2O[C@H](CO)[C@@H](O)C2(F)F)c(=O)n1	0.0042 µM (active)	0.106 µM (active)	–	inactive	–	0.0049 µM (active)	1.19 µM (active)	inactive	–	0.0422 µM (active)	inactive	–	–	inactive	inactive	–	–	0.075 µM (active)	–	–
C[C@]12CC[C@@H]3c4ccc(O)cc4CC[C@H]3[C@@H]1C[C@@H](O)[C@@H]2O	inactive	inactive	inactive	inactive	–	inactive	–	inactive	inactive	inactive	inactive	–	inactive	inactive	inactive	–	–	inactive	–	–
COc1cc(C=C2CCC/C(=C\c3ccc(O)c(OC)c3)C2=O)ccc1O	0.266 µM (active)	0.335 µM (active)	23.7 µM (active)	10.6 µM (active)	inactive	27.6 µM (active)	–	–	15.4 µM (active)	–	–	–	–	–	–	18.5 µM (active)	0.465 µM (active)	7.5 µM (active)	11 µM (active)	0.185 µM (active)
CCOc1ccc(NC(=O)CC(C)O)cc1 (stereo not drawn)	inactive	inactive	–	inactive	inactive	inactive	inactive	inactive	inactive	inactive	inactive	inactive	inactive	inactive	inactive	–	–	inactive	inactive	–
CC(C)(C(=O)c1cccnc1)c1cccnc1	inactive	inactive	–	inactive	inactive	inactive	inactive	inactive	inactive	inactive	inactive	–	inactive	inactive	inactive	inactive	2.93 µM (active)	inactive	inactive	0.369 µM (active)
CC1(C)O[C@@H]2C[C@H]3[C@@H]4C[C@H](F)C5=CC(=O)C=C[C@]5(C)[C@H]4[C@@H](O)C[C@]3(C)[C@]2(C(=O)CO)O1	inactive	inactive	–	inactive	inactive	inactive	inactive	inactive	inactive	inactive	inactive	inactive	inactive	inactive	inactive	–	–	inactive	inactive	–
CCOC(=O)n1ccn(C)c1=S	inactive	–	inactive	inactive	inactive	inactive	inactive	inactive	inactive	inactive	inactive	inactive	–	inactive	inactive	–	–	inactive	inactive	–
O=C(Nc1ccc(Cl)c(Cl)c1)C1CC1	inactive	inactive	inactive	inactive	inactive	inactive	inactive	–	inactive	inactive	inactive	–	inactive	inactive	inactive	–	–	inactive	–	–
CC(C)(C)CC(C)(C)c1ccc(OCCOCC[N+](C)(C)Cc2ccccc2)cc1	10.6 µM (active)	5.96 µM (active)	13.3 µM (active)	26.6 µM (active)	–	13.8 µM (active)	–	–	–	–	10.6 µM (active)	6.17 µM (active)	26.6 µM (active)	–	16.8 µM (active)	–	–	21.1 µM (active)	8.71 µM (active)	–
CN(C)/N=N/c1nc[nH]c1C(N)=O	inactive	2.66 µM (active)	inactive	inactive	inactive	–	inactive	inactive	inactive	–	inactive	–	inactive	inactive	–	–	9.27 µM (active)	inactive	inactive	inactive
CCN(CC)C(=O)/C(C#N)=C/c1cc(O)c(O)c([N+](=O)[O-])c1	inactive	inactive	inactive	inactive	–	–	–	inactive	inactive	inactive	inactive	–	inactive	inactive	inactive	–	–	–	–	–
CCCC(=O)Nc1ccc(OCC(O)CNC(C)C)c(C(C)=O)c1 (stereo not drawn)	inactive	inactive	–	inactive	inactive	inactive	inactive	inactive	inactive	inactive	inactive	inactive	inactive	inactive	inactive	–	–	inactive	inactive	–
CCCOC(C(=O)OC1CCN(C)CC1)(c1ccccc1)c1ccccc1	inactive	inactive	–	–	inactive	–	–	inactive	–	inactive	–	27.6 µM (active)	inactive	inactive	inactive	–	–	inactive	inactive	–
OC[C@@H](O)[C@@H](O[C@@H]1O[C@H](CO)[C@H](O)[C@H](O)[C@H]1O)[C@H](O)[C@@H](O)CO	inactive	–	inactive	inactive	inactive	inactive	inactive	inactive	inactive	inactive	inactive	inactive	inactive	inactive	inactive	–	–	inactive	inactive	–
O=C(COc1ccc(Cl)cc1)N1CCN(Cc2ccc3c(c2)OCO3)CC1	inactive	inactive	inactive	inactive	inactive	inactive	–	inactive	inactive	inactive	inactive	–	inactive	inactive	inactive	–	–	inactive	–	–
C[C@]12C=CC(=O)C=C1CC[C@@H]1[C@@H]2[C@@H](O)C[C@@]2(C)[C@H]1CC[C@]2(O)C(=O)CO	inactive	inactive	–	inactive	–	inactive	inactive	inactive	inactive	inactive	inactive	inactive	inactive	inactive	inactive	–	–	inactive	–	–
CCN(CCCCOC(=O)c1ccc(OC)c(OC)c1)C(C)Cc1ccc(OC)cc1 (stereo not drawn)	inactive	inactive	–	inactive	inactive	–	inactive	inactive	–	inactive	inactive	–	inactive	inactive	inactive	–	–	inactive	–	–
COc1cc(-c2ccc(=O)[nH]n2)ccc1OC(F)F	inactive	inactive	–	inactive	–	inactive	inactive	inactive	–	inactive	inactive	inactive	–	inactive	inactive	–	–	inactive	–	–
C[n+]1c2cc(N)ccc2cc2ccc(N)cc21 (tested in a mixture with another compound)	5.31 µM (active)	8.41 µM (active)	–	15 µM (active)	–	3.47 µM (active)	11.9 µM (active)	13.3 µM (active)	3.86 µM (active)	7.5 µM (active)	8.41 µM (active)	17.4 µM (active)	–	–	16.8 µM (active)	3.29 µM (active)	6.57 µM (active)	5.96 µM (active)	3.89 µM (active)	5.22 µM (active)
